# Experimental data taken from the supplement of paper PMC7156485.
# ± gives the standard deviation of the averaged measurements.
# How the values were obtained:
# Details in all cases: concentration: 10 µM; 24 h
# [1] = test system: HCC1569; test: cell number relative to DMSO (% of DMSO); higher = more cells (less growth inhibition / toxicity)
# Outline: (§1)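 HCC1569 and TDF cells were seeded at 800 per well in 384-well plates in RPMI with 10% FBS and treated with compounds at 10 µM for 24 h at 37 °C, in triplicate. After fixation in 3.7% formaldehyde, cells were stained with a rabbit anti-H1.0 antibody, an AlexaFluor 647 secondary and DAPI, and six fields per well were imaged at ×10. H1.0 nuclear intensity or cell number is given as percent of the plate control, using the median of replicates, with HCC1569 values smoothed for positional effects.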
# [2] = test system: TDF; test: as above
# Outline: as §1
# [3] = test system: TDF; test: H1.0 immunofluorescence intensity relative to DMSO (% of DMSO); higher = stronger H1.0 induction, active = 120 or more
# Outline: as §1
# [4] = test system: HCC1569; test: H1.0 immunofluorescence intensity relative to DMSO (% of DMSO); higher = stronger H1.0 induction, active = 140 or more
# Outline: as §1
# 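Wherever H1.0 immunofluorescence intensity relative to DMSO is given: TDF is a line of transformed human dermal fibroblasts of mesenchymal origin.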
# 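Wherever cell number relative to DMSO is given: TDF denotes transformed human dermal fibroblasts of mesenchymal origin.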
SMILES,cell number [1],cell number [2],H1.0 immunofluorescence intensity [3],H1.0 immunofluorescence intensity [4]
O=C([O-])Cc1ccccc1Nc1c(Cl)cccc1Cl.[Na+] [Diclofenac sodium],109,97.8,99.1 (inactive),89.9 (inactive)
COc1ccc2[nH]cc(CCNC(C)=O)c2c1 [Melatonin],101 ± 3.5,99.5 ± 3,93.4 (inactive),93.4 (inactive)
C#CCNCc1cc2cc(OCc3ccccc3)ccc2[nH]1 [N-((5-(benzyloxy)-1H-indol-2-yl)methyl)prop-2-yn-1-amine],82.8,91,96 (inactive),136 (inactive)
Cl.O=C(CNC(=O)c1cccc(C(F)(F)F)c1)N[C@@H]1CCN(Cc2ccc(Cl)cc2)C1,89.9,96.8,89.1 (inactive),134 (inactive)
CC1(C)CC(NC(=O)C(=O)Nc2ccc(Cl)cc2)CC(C)(C)N1,104,107,91 (inactive),99.1 (inactive)
Cn1cnc2c(F)c(Nc3ccc(Br)cc3Cl)c(C(=O)NOCCO)cc21,105,91.8,93.3 (inactive),98.8 (inactive)
CC(C)C(CO)Nc1nc(Nc2cc(N)cc(Cl)c2)c2ncn(C(C)C)c2n1 (configuration not stated),60.6,45.9,111 (inactive),177 (active)
COC1CC2CCC(C)C(O)(O2)C(=O)C(=O)N2CCCCC2C(=O)OC(C(C)CC2CCC(O)C(OC)C2)CC(=O)C(C)C=C(C)C(O)C(OC)C(=O)C(C)CC(C)C=CC=CC=C1C (configuration not stated) [Rapamycin],96.2 ± 5.5,92.4 ± 8.9,86.7 (inactive),108 (inactive)
CCc1cccc2c3c([nH]c12)C(CC)(CC(=O)O)OCC3 (configuration not stated) [Etodolac],98.6,101,97 (inactive),105 (inactive)
CCCCN(CCCC)CC(O)c1cc(Cl)cc2c1-c1ccc(Cl)cc1/C2=C/c1ccc(Cl)cc1 (configuration not stated),103,108,90.7 (inactive),104 (inactive)
COc1ccc2c(c1)c(CC(=O)O)c(C)n2C(=O)c1ccc(Cl)cc1 [Indomethacin],101 ± 1.8,106 ± 20,91.3 (inactive),102 (inactive)
CCC1(O)C(=O)OCc2c1cc1n(c2=O)Cc2cc3c(CN(C)C)c(O)ccc3nc2-1.Cl (configuration not stated) [Topotecan.HCl],65.7,17.1,154 (active),96.3 (inactive)
COc1ccc2cc(CCC(C)=O)ccc2c1 [Nabumetone],107,97.4,93.8 (inactive),111 (inactive)
Cc1ccc(-c2n[nH]c3c2C(c2cccc(O)c2)N(c2ccc(C(=O)O)cc2)C3=O)cc1 (configuration not stated),103,92.6,95 (inactive),116 (inactive)
CCc1cc(Cl)c(OC)c(C(=O)NCC2CCCN2CC)c1O.Cl (stereo not drawn) [S-(-)-Eticlopride hydrochloride],102,110,103 (inactive),97.8 (inactive)
CC(C)=CCCC(C)=CCCC(C)=CCCC(C)=CCCC(C)=CCCC(C)=CCCC(C)=CCCC(C)=CCCC(C)=CCO [Solanesol],104,97.8,89.9 (inactive),93.9 (inactive)
CN1CCN(C2=Nc3cc(F)ccc3Cc3ccccc32)CC1 [Fluperlapine],104,102,100 (inactive),118 (inactive)
CC(C[N+](C)(C)C)OC(N)=O.[Cl-] (configuration not stated) [Bethanechol chloride],91.3,100,92.6 (inactive),99.3 (inactive)
CCCCNc1ncc(C(=O)NCc2ccc(-n3ccnc3)cc2)c(NC2CCC(O)CC2)n1 (configuration not stated),65.8,63.4,118 (inactive),104 (inactive)
CCC(=C(CC)c1ccc(O)cc1)c1ccc(O)cc1 [Diethylstilbestrol],99.3,92.6,99 (inactive),111 (inactive)
CN(C)CCC=C1c2ccccc2COc2ccccc21.Cl [Doxepin hydrochloride],100,95.2,93.1 (inactive),97.5 (inactive)
"CC(=O)Oc1ccccc1C(=O)Nc1ncc([N+](=O)[O-])s1 [2-{[(5-nitro-1,3-thiazol-2-yl)amino]carbonyl}phenyl acetate]",89.4,95.5,98.5 (inactive),103 (inactive)
CS(=O)(=O)O.Cc1ccc(NC(=O)c2ccc(CN3CCN(C)CC3)cc2)cc1Nc1nccc(-c2cccnc2)n1 [Imatinib],93.4,95.8,107 (inactive),127 (inactive)
